# Values without a mark were called inactive. The rule behind the calls is not given here.
# Biological target: Pantothenate synthetase (Mycobacterium tuberculosis (strain ATCC 25618 / H37Rv)) (UniProt P9WIL5)
# Assay: Coupled enzyme confirmation of inhibitors against recombinant Mtb PanC (AID 375);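 note: 0% = full reaction with vehicle and 100% = no enzyme background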
# Conditions: coupled enzyme assay; at 10 µM, active compounds read high
# Pantothenate synthetase (Mycobacterium tuberculosis (strain ATCC 25618 / H37Rv)), sequence (P9WIL5 whole entry, looked up): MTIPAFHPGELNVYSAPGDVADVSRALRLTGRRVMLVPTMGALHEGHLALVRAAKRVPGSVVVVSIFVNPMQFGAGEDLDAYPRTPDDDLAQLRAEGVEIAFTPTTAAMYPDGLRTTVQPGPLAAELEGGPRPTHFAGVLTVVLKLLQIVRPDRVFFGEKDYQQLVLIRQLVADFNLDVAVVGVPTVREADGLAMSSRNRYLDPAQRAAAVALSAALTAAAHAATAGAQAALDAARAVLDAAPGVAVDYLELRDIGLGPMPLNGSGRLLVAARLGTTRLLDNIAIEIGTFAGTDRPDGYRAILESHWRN
row,SMILES,inhibition [%]
1,Cn1c(SCC(=O)c2ccc(-c3ccccc3)cc2)nnc1-c1ccco1,2
2,CCN(CC)c1ccc(C(=O)n2cnc3ccccc32)cc1,4
3,Cc1ccc(S(=O)(=O)NCC(=O)OCC(=O)Nc2ncc(Cl)cc2Cl)cc1,0
4,CN1CCN(c2ncnc3c2cnn3-c2ccc(Cl)cc2)CC1,1
5,O=C(Nc1cccc(O)c1)c1ccccc1,0
6,Cc1cc(C(=O)Nc2c(C)n(C)n(-c3ccccc3)c2=O)c(C)o1,0
7,COC(=O)c1ccc(-c2nn(C)c(=O)c3ccccc23)cc1,0
8,Cn1c(SCc2c(F)cccc2Cl)nnc1-c1cccs1,0
9,COC(=O)CSc1cc(C)nc(NC(C)=O)n1,4
10,Cc1ccc2cc(CN(Cc3ccc4c(c3)OCO4)Cc3nnnn3Cc3ccco3)c(=O)[nH]c2c1C,0
11,CN(CCNS(=O)(=O)c1ccc2c(c1)oc(=O)n2C)Cc1ccccc1,0
12,CCn1ncc(Cl)c1C(=O)Nc1ccncc1,3
13,CCOC(=O)CNC(=O)CSc1nnnn1-c1cc(C)ccc1C,10
14,CCc1ccccc1NC(=O)CN(c1cccc(OC)c1)S(C)(=O)=O,7
15,CCOc1ccc(-c2nnc(N(CC)C(=O)C3CCC3)s2)cc1,11
16,CCOC(=O)N1CCN(CCC(=O)c2ccc(Cl)cc2)CC1,2
17,Cc1cc(=O)[nH]c(SCc2nc3ncccn3c2Br)n1,11
18,O=C(CN1C(=O)c2ccccc2C1=O)NCC1COc2ccccc2O1 (stereo not drawn),0

# Source: PubChem BioAssay
